The source of these data is PubChem BioAssay AID1159506 (National Center for Advancing Translational Sciences (NCATS), 2015).

Over roughly 59,000 sequences, the read-out has its median near -0.00055; the lowest 2% begin near -2. This excerpt belongs to a sample that is enriched for the lowest values.

This assay can be described thus: Identification of proteins required for the processing of the EWS-FLI1 nascent transcript.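 Note: robust z of luciferase light less the median z of siRNAs with the same seed.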 As to conditions: TC32 Ewing sarcoma NR0B1-luc vs CMV-luc (EWS-FLI1 target promoter against control promoter), 48 h; screened at 20 nM (by protocol). The essentials:
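Genome-wide siRNA screen (Ambion v4.1, three siRNAs per gene, 20 nM final, RNAiMax) in Ewing sarcoma TC32 cells carrying NR0B1-promoter or CMV-promoter luciferase; OneGlo luciferase read 48 h post-transfection. Data normalized, z-score-MAD transformed and seed-adjusted.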
On to UUACUGCUGAAUACAGACU against HRASLS, for which the seed-corrected z-score was -2.09. The sequence UUUCUUAUCUCUGUUGUUC against CRCP yielded a seed-corrected z-score of 0.4. UUCUGAUCAAGGCUAGACC against SHROOM3: the seed-corrected z-score is -0.584. The sequence UCAUGUAAAACUCUCGGCC against PARS2 had a seed-corrected z-score of -0.0062. Take UUCCGUAAUGUUGCGCAUG against CORO6: the seed-corrected z-score was 0.106. For UGACUAAUAAGAAUGCCCG against SLC2A2, the seed-corrected z-score worked out at -0.863. UAUUGUAGAUUGAACAGCC against NSMCE2 gave a seed-corrected z-score of 0.561. As to UAAGUAUAACCAUCUGUUC against OR6C2, the seed-corrected z-score was 0.149. AUACGAUAAAUAGCAGCUG against OR2D2: the seed-corrected z-score was -0.266.

Sequence UCAUAGUCCGCGAUCACCU against EDF1 showed a seed-corrected z-score of -0.388. As to AAACAGAAGAGGGAGUGGG against LINC01567, the seed-corrected z-score was -2.3. Sequence UUCUUAUAUGUAGUACGGG against ZNF506 yielded a seed-corrected z-score of -0.657. UAUAUCAAAAUCCACUCGC against NDUFAF6 registered a seed-corrected z-score of 1.27.

Sequence AAGCUUGUAAGUAUAGACG against SF3B3 returned a seed-corrected z-score of -2.14. Turning to AUACUUGACAUCACCAACC against CDKL2, the seed-corrected z-score came out at -0.981. The sequence UAUGUCUUCACGCAGCCGC against PI4KAP2 had a seed-corrected z-score of -1.12. Sequence AUAGAGCUUAUAGAAGCGG against USP11 yielded a seed-corrected z-score of 0.792. In turn, AACUUGAUCAAGUAGCUCG against EBLN1 had a seed-corrected z-score of -0.0938. AGAUCUAUUACUUCCAGGG against LRRC34 gave a seed-corrected z-score of -3.45. Sequence AUCUGGAUCGCUCAGCUCC against TMEM235 showed a seed-corrected z-score of 0.0464. The same measure for UCAGCUAACUCUGUCUCUG against SNX19P3: -0.302; for AAAAACAACAGAAGCAUGC against TSPAN8: 0.399; for UCCAGUAGCACCAUAGUUC against ZNF449: -0.629. The sequence UUUCGUGUUGCCGUAUUUC against GEMIN5 returned a seed-corrected z-score of 0.131. For UCAUGUUCAACCCAAACUC against ANKMY1 the value was -4.15.

UUACUUUUAGUUCAUACAG against SOX1 had a seed-corrected z-score of -0.0466. In turn, UAGGAGCAGAGGAAUCUUC against SLC35F4 returned a seed-corrected z-score of 0.0717. Take UUAAAUGUAAGCAGGUUUC against CYTL1: the seed-corrected z-score stood at 0.276.

UCAUCAUCUUCUUCGAGGC against DCLRE1A displayed a seed-corrected z-score of -2.16. For UACUCGACCUUCUUUCACC against PPP3CB the value was 0.354; for UCCAUGACGAAGCUGUUCU against SUV39H1, 0.0817.

Turning to AUUGAUGUAAUCUCCGUCC against PTPN7, the seed-corrected z-score worked out at -1.34. AAAACUACCGUUUGUGCAU against RPS27: the seed-corrected z-score was 0.994. The same measure for UAGGUCAAGAUAACCAUGC against OR8K1: -13.9; for GUUGUAUUCGUCGUCGUCC against NKX6-2: 0.127. The same measure for UUAAACUCAGGCUUUGGUC against HABP4: -1.03; for AAUGGUCUUGUUGGUCUCC against TSNARE1: -2.7. As for UGUGAAAGAGGCGAAAUGC against ELAC1, the seed-corrected z-score is 0.216.

Consider UCUCGUUCCACCAGAUCCG against OGFR, for which the seed-corrected z-score came to 2.21.

On to UCCCAGUUGUGGAUGAUCC against PLEKHM1, for which the seed-corrected z-score is -0.204. Sequence UUUGUUCAUCACGAAAGUC against SDHAF3 gave a seed-corrected z-score of -0.383. For UGAGUGCUUACUGGUUUGC against C9orf47 the value was -3.58; for UAUAGGUCAGGCAACCUUG against ATP11AUN, -0.763; for UUUGGGAUCAAAUCGGUGG against NAPSA, 0.0625. The same measure for UUCCAUAAAGAGUUCUGCC against ZNF280C: 0.576. In turn, AUACUGGAUAUCAUAGUUC against ARG2 had a seed-corrected z-score of -2.32. UUGGUAUUGAUCGUUUAUG against DCUN1D1 registered a seed-corrected z-score of 1.03. Take UAGGCGACGCCCUUUUUCU against H3.X: the seed-corrected z-score was -0.0707. For the sequence UCUGGUACUGUGAAGGGUC against TSPYL5, the seed-corrected z-score was 0.606.

In the case of UCUUCUUUAUGUACCACCG against CDC37L1, the seed-corrected z-score is 0.00159. Sequence UUACGUUCAGAGUCUAUCG against C17orf75 had a seed-corrected z-score of 0.0852. As to AAGCUUCUUAACUUCAUUC against RPL14P1, the seed-corrected z-score was -3.84. Regarding UUAUUGGAGAGCACCUGGU against PADI3, the seed-corrected z-score worked out at 0.0879.

UUAAUGUAUGGGUUGACUC against PLS1 displayed a seed-corrected z-score of -0.413.

Take UUUUGGACAGGACCGUUGG against SEC24A: the seed-corrected z-score is 0.282. In turn, UUCAAUCAGAUCGAAGAGC against CLK2 had a seed-corrected z-score of 0.0394. Turning to UUCAUUAUCAUCUAGGUGG against ACTR5, the seed-corrected z-score was -0.49. The same measure for UACUGCUAGAUUGAGAUCC against KDM5D: -2.31; for UCCAUUGCAAUUGUGCCCA against MAGEA4: -0.0267.

Take AAAGUUUCACUCUUUCUGG against TPT1P8: the seed-corrected z-score came to -0.645.

With UAGCUUCAAUACUUCAUCC against LRRC27, the seed-corrected z-score was determined as -0.986. Regarding AAUUAUUCGACUGACAUAG against RFC4, the seed-corrected z-score was -2.19. ACUGGUAUUUGACAAGUCC against SGOL2: the seed-corrected z-score was -0.0318. As for UUAAUUCUAUUCGAUCAUC against MNS1, the seed-corrected z-score turned out to be 0.033. AAGGAUAUUAAGAAGAAUC against ARMCX1 came in with a seed-corrected z-score of 0.793. For UGACGGCUGGUCGUGAUCU against SPDYE2 the value was 0.00759; for AGUACUACCAAAGAGAUGG against TBC1D23, 0.0728.

UAACGAGAAAGACGGAUGC against CEP104 gave a seed-corrected z-score of -0.248. UCGGAUACGGGUGUGAUAC against SNX32: the seed-corrected z-score was 0.403.

UUGGGAGUGAAAACAGAGG against OR8B2 displayed a seed-corrected z-score of -3.41. On to ACAAUUUUAGCUGUAACCC against OC90, for which the seed-corrected z-score worked out at 0.989.

In turn, UAUAUCUGCAACACGGUGG against SND1 had a seed-corrected z-score of 0.153. Take UCUACUAUCAUUGUCCCUU against TAL1: the seed-corrected z-score was 0.0482.

In turn, UUGGGUUUCGGACCUCUCU against CBX7 came in with a seed-corrected z-score of 0.219.

UCUAGGACAGCUCUUAUCC against EDEM3 yielded a seed-corrected z-score of 0.599. On to AUAUUAGCAUUCUUAAUGG against ABCB10, for which the seed-corrected z-score was found to be -0.347. The sequence UUUGAGGAAAGGAACUGCC against FAM228A returned a seed-corrected z-score of 0.28. Sequence UCUGGAUCUAUUAAGCUGC against LRRFIP2 showed a seed-corrected z-score of -2.34. The same measure for UUGGUGCACAGCCUGGUAC against TSPAN32: -0.435; for UUCCGGAUCAGAUCAUGGG against FAM118A: -0.123.

UUCUCGUUCUGUUAAGUUC against CCDC144B gave a seed-corrected z-score of 0.479. In turn, AUAGUAAUGCCGGAACAGC against GPR108 came in with a seed-corrected z-score of -2.74.

For the sequence UGAGGACAAAGAAUCUUCC against MRPS18B, the seed-corrected z-score is 0.518. For UCUAUUACUUUCACAAUGC against KDM6A the value was -0.344.

The sequence UUAGUUCCUGGGUAUCUGC against SNAP47 displayed a seed-corrected z-score of 1.17. For AAUGCGAUUAUUGUCUGUC against CCT3 the value was 0.0264; for UAGUAUCAAAUAUCCAGAC against TMEM60, 0.0266; for AUGUAUUCCAUUCUCACCG against GRSF1, -4.16.

With UGACUCAAAACUACCAUCC against CCNA2, the seed-corrected z-score was determined as -0.751.

Sequence UAUGAGUGCUCCACGAUGC against APOL3 came in with a seed-corrected z-score of 0.115. Sequence AUGGUAACGAGCUGAAUCC against TWF1 returned a seed-corrected z-score of 0.694.

UUGGGUAAAAUGUCCACUC against SPATS1 came in with a seed-corrected z-score of -2.28.

As for UGCUUGACAACUGGCCACC against RPL18AP4, the seed-corrected z-score is -0.411. The same measure for ACAGCUAUUAAGAAGAAGU against PTGER3: -0.312; for UCUUUAUCAAGUUUACAGG against LANCL3: -0.0126; for UUCUGUCCAAUUGUCGCUG against JTB: -0.0311.

For the sequence UUCCCUCUUUGGGUCUUCC against SNX11, the seed-corrected z-score was determined as 0.0123.

Regarding AAACUGGUUGGAGUUGUUG against ITGB2, the seed-corrected z-score was 0.512. AGAUCUAAUAACAAUAAGC against EIF2S3 gave a seed-corrected z-score of -2.28. For AAAGGUGCAGAAGUUCUGU against LOC646484 the value was -1.37. As for UGACAUACCAGAGGAAGUG against PLEKHH1, the seed-corrected z-score was -0.0437. For the sequence UGUAUUAUGACCUUCGCUC against MORC4, the seed-corrected z-score was -0.441. UCCGUUAUUAGCAUCUGCC against 6-Mar returned a seed-corrected z-score of -0.0888. UGAAGAGUAAGCUCAAACC against ASIC5 showed a seed-corrected z-score of -3.53. The same measure for UUUCCAUAGGAGACGAUGC against CTSG: 0.0794; for UUGAGGGCAGAAGUACACU against FAM231D: -0.76. In turn, AGAGAAUAAAGAGCUGGAC against TMEM79 displayed a seed-corrected z-score of 0.267. Sequence UCUUCUUUAGUCUUCCUGC against STMND1 came in with a seed-corrected z-score of -1.04.

In turn, AGCAUUACAACUAAAAUCC against ZSCAN10 displayed a seed-corrected z-score of -3.27. UCAUUGAUCUAAAACGACC against PPFIA1: the seed-corrected z-score is 0.863. UAAUCUAAUCCUUCUAAAG against PCDHGA7 registered a seed-corrected z-score of 1.3. For UUUGCUAUCUUGCUGAUGC against LINC00615, the seed-corrected z-score came to 0.184.

Sequence UACUGAGAUAGUCAAAUUC against CYB5D1 returned a seed-corrected z-score of -0.0466. As for UUUGGGUCGUUGUACAUCU against AGBL4, the seed-corrected z-score is -2.02. For UUUGGGCAGAUAGAAGGAG against ADAMTS15 the value was 0.203. Sequence UCCAUUACAAUCGACCUUU against PROK2 registered a seed-corrected z-score of -0.664. For UCGCUGUCCUUUAAGAGGC against NKAIN4, the seed-corrected z-score is -0.183.

Take UACAGUAAUAGUGAGGCAG against GYPB: the seed-corrected z-score was 2.32. The same measure for UUGGUUAUCCUCUAUACCC against MTERF3: 0.193; for AAACUUGUACACGUUCUUG against RPN2: 1.31. Sequence UUUGAGUCCUCAUGGGUGG against GTF3C4 had a seed-corrected z-score of 1.63.

For AUCUCUUUUAUCAGGGUUG against VEGFB, the seed-corrected z-score is -2.11.

In turn, UUAAUUGCAUUUGCAGACC against CCDC171 registered a seed-corrected z-score of 0.492. In turn, UUAUCUGGAAUGAACAAUG against PHF3 returned a seed-corrected z-score of -0.486. ACAUAGGUUGGGUCGAUCC against XYLT2: the seed-corrected z-score was -1.65. The sequence UGAAAUUCCCGUAGAGUUC against CA11 registered a seed-corrected z-score of -0.176. Turning to UUCGAUAGUAACAAAGUUC against PCDH9, the seed-corrected z-score is -2.03. As to UGUUGAGUAAGGAGGGACC against HSPB8, the seed-corrected z-score is -0.073. As for UAAUUGACCUGUACGCUCG against GATM, the seed-corrected z-score was determined as 0.156. UUCUAUGCAAUCCAAAACC against DGKB came in with a seed-corrected z-score of 0.554.

Sequence UCUCGGAUCAUGAUGUUGU against PIK3CD displayed a seed-corrected z-score of 0.452. For UUCUCCUUCACAUACCGGC against CLK3 the value was 0.176.
